Common to all, as to assay: NCI-60 one-dose screen, 48 h (100 = growth as untreated, 0 = no growth, -100 = all killed)
Common to all, as to details: 10 µM unless noted

Assay [1] deals with NCI-H23 lung.
Assay [2] relates to NCI-H226 lung.
Assay [3] concerns NCI-H322M lung.
In assay [4] the test system is HOP-62 NSCLC.
The test system of assay [5] is NCI-H460 lung.
In assay [6] the test system is HOP-92 NSCLC.
For assay [7], the system named is NCI-H522 lung.
In assay [8] the test system is A549/ATCC NSCLC.
The subject of assay [9] is 786-0 renal.
Assay [10] relates to COLO 205 colon.
Assay [11] concerns DU-145 prostate.
Assay [12] concerns K-562 leukemia.
The test system of assay [13] is MALME-3M melanoma.
The subject of assay [14] is MDA-MB-231 breast.
Assay [15] deals with RXF 393 renal.
Assay [16] relates to SF-268 CNS.
Assay [17] deals with SF-295 CNS.
Assay [18] deals with SF-539 CNS.
In assay [19] the test system is UACC-257 melanoma.
The subject of assay [20] is M14 melanoma.

The panel holds about 83,000 compounds, 20% with a hit somewhere; the sample as a whole holds those more often.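 Testing used 96-well plates and a 48-hour single-concentration exposure. Example: -40 means 40% of the starting cells died.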 Unmarked numbers belong to inactive results. Activity calls are given as the source filed them. The calls were made as follows: active = growth percent below 10; inactive = the rest.

Take `COc1cc2c(cc1-c1c(C)noc1C)ncc1nc(C3CCOCC3)n(C3CCC(OC(F)F)CC3)c12` (stereo not given): the growth in assay [1] was 56.7%; in assay [2], 67.9%; in [3], 52.4%; in assay [4], 30.4%; in assay [5] it was 72.6%; in assay [6], 21.8%. In addition, the growth is 3.74% (active) in assay [7]; 57.4% in [8]; 51.8% in [9]; 22.6% in assay [10]; 73.2% in assay [11]; 47.6% in assay [12]. Moreover, the growth in [13] was 44.1%; in assay [14], 36.2%; in assay [15] it was 59%; in [16], 64.9%; in assay [17], 53.5%; in [18], 56.6%. Also, the growth in assay [19] is 47.7%; in assay [20], 54.6%.
As to `CCOC(=O)CC1CSC(N/N=C(/C)c2cccc(C(F)(F)F)c2)=N1` (stereo not given), the growth in assay [1] is 103%; in assay [2], 99.6%; in [3], 89.6%; in [4], 97%; in [5], 110%; in [6], 100%. Moreover, the growth in assay [7] is 82.2%; in assay [8] it was 87.7%; in [9] it was 97%; in [10] it was 107%; in assay [11], 102%; in [12], 80.6%. Further, the growth in [13] is 95.3%; in assay [14], 94.4%; in assay [15], 109%; in assay [16], 100%; in [17] it was 93.5%; in [18], 103%. Further, the growth is 87.9% in assay [19] and 101% in assay [20].
Turning to `Cc1c(-c2cnc3ccc(Cl)cc3c2C(=O)O)nnn1-c1ccc(Cl)cc1`, the growth in [1] is 103%; in assay [2], 102%; in assay [3] it was 93.6%; in [4], 89.4%; in assay [5], 107%; in assay [6] it was 88.7%. For the same molecule, the growth was 89.1% in assay [7]; 97.1% in assay [8]; 62.7% in assay [9]; 93.8% in assay [10]; 114% in assay [11]; 101% in assay [12]. Besides, the growth in assay [13] was 99.6%; in [14] it was 85.8%; in assay [15], 122%; in assay [16] it was 111%; in assay [17] it was 97.7%; in assay [18], 99.6%. The results for the growth in assay [19] and in assay [20] were 95.9% and 69.8%, respectively.
Regarding `CCOc1ccc(N2C(=O)CCSC2=S)cc1`, the growth in assay [1] is 102%; in assay [2], 100%; in [3] it was 108%; in [4], 118%; in assay [5], 106%; in assay [6], 89%. Moreover, the growth is 90.9% in assay [7]; 106% in assay [8]; 106% in [9]; 112% in [10]; 103% in [11]; 111% in assay [12]. Also, the growth was 96% in assay [13]; 104% in [14]; 117% in assay [15]; 104% in assay [16]; 95.7% in [17]; 94.9% in assay [18]. Further, the results for the growth in [19] and in assay [20] were 99% and 102%, respectively.
In the case of `O=C(Nc1ccc(Cl)cc1)C1=NCCCCN1`, the growth in [1] was 92%; in [2], 84.7%; in [3] it was 83.5%; in assay [4], 70.7%; in assay [5], 86.3%; in assay [6], 89.9%. Moreover, the growth in assay [7] is 82.6%; in [8], 92.6%; in assay [9], 99.9%; in assay [10], 99.6%; in [11] it was 84.1%; in assay [12], 42.3%. Moreover, the growth in [13] is 96.7%; in assay [14] it was 97.9%; in assay [15], 106%; in assay [16], 77.7%; in [17] it was 93.4%; in assay [18] it was 95.8%. Besides, the growth in [19] is 99.7%; in assay [20] it was 75.7%.
`CCCCCCCCNC(=O)[C@@H](N)CSCOC(C)=O`: the growth in assay [1] was 87.4%; in assay [2] it was 104%; in assay [3] it was 89.8%; in [4] it was 66.7%; in assay [5] it was 72.9%; in assay [6] it was 122%. In addition, the growth in assay [7] is 90.6%; in assay [8], 84.3%; in assay [9], 106%; in [10], 109%; in assay [11], 87.6%; in assay [12] it was 71.8%. Besides, the growth in [13] is 114%; in assay [14], 91.9%; in assay [15], 124%; in assay [16], -31.5% (active); in assay [17], 102%; in assay [18] it was 79.9%. Further, the growth in [19] is 110%; in assay [20] it was 34.2%.
As to `CN(C)C(=S)NN=C(c1ccccn1)c1ccccn1`, the growth was 38.5% in [1]; 24.6% in assay [2]; 11.5% in assay [3]; 26% in [4]; 0.166% (active) in assay [5]; 64.7% in [6]. In addition, the growth in [7] was 13.7%; in assay [8] it was 12.9%; in assay [9], 14.6%; in [10], 38%; in [11] it was -18.9% (active); in [12] it was 7.91% (active). The growth in [13] was -6.46% (active); in assay [14], 40.3%; in [15], 6.64% (active); in [16] it was 24.6%; in [17], 21.5%; in assay [18], -48.2% (active). Besides, the figures for the growth in assay [19] and in assay [20] were 35.9% and 17.2%, respectively.
On to `CCN1C(=O)N(CC)C2C1NN=c1s/c(=C\c3ccccc3)c(=O)n12` (stereo not given), for which the growth in assay [1] was 25.6%; in assay [2], 59.1%; in [3] it was 42.6%; in assay [4] it was 38.2%; in assay [5] it was 4.35% (active); in assay [6], 27.3%. The growth in assay [7] was -8.72% (active); in [8], 7.65% (active); in assay [9], 25.1%; in assay [10], -2.49% (active); in assay [11], 5.47% (active); in assay [12], 8.79% (active). Besides, the growth was 41.1% in [13]; 2.86% (active) in [14]; 32% in assay [15]; 54.8% in [16]; 5.04% (active) in [17]; -12.5% (active) in assay [18]. Also, the growth in assay [19] was 45.8%; in assay [20], 8.9% (active).

The values above are taken from PubChem BioAssay (NCI).
